The record followed here is article PMC7862700, “An all-to-all approach to the identification of sequence-specific readers for epigenetic DNA modifications on cytosine”.

Holding throughout (assay): DAPPL (digital affinity profiling via proximity ligation, sequencing); 10 mM Tris-HCl pH 7.5, 50 mM NaCl, 1 mM DTT, 4% glycerol, room temperature, 30 min; GST-TFs on glutathione beads, 16-mer random dsDNA library, 0.1% formaldehyde crosslink after washing; high values mean tight binding
For one assay, the target named is T1, FLI1 (Homo sapiens, UniProt Q01543 1-452).
T1 sequence: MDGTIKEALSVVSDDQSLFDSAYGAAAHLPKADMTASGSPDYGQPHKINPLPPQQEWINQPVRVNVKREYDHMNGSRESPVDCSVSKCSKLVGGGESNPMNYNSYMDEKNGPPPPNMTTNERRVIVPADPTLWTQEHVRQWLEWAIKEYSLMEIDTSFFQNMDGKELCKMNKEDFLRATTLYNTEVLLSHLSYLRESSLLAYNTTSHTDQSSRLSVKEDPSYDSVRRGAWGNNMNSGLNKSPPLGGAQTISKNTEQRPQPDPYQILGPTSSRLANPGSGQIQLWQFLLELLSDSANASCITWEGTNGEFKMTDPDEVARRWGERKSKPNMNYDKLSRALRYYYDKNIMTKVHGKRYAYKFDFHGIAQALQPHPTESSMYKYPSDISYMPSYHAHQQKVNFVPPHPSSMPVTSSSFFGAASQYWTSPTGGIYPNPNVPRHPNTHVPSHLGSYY
The note with it: protein: recombinant; tags: N-terminal GST; dsDNA, one strand shown. The gist of the method:
(§1)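 Pools were built from human transcription factors expressed in yeast as GST fusions, captured on glutathione beads and DNA-barcoded, along with a tag-only sample. Incubation with 200 nmole of a 16-mer random double-stranded DNA library lasted 30 min at room temperature in Tris/NaCl/DTT/glycerol buffer, and was followed by washing, 0.1% formaldehyde crosslinking, proximity ligation, PCR amplification and Illumina NextSeq500 sequencing. Binding signal is the quotient of each hexamer's read frequency for a factor and its frequency for the tag-only sample.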

The next assay concerns the target T2, ELK1 (Homo sapiens, UniProt P19419 1-428).
T2 sequence: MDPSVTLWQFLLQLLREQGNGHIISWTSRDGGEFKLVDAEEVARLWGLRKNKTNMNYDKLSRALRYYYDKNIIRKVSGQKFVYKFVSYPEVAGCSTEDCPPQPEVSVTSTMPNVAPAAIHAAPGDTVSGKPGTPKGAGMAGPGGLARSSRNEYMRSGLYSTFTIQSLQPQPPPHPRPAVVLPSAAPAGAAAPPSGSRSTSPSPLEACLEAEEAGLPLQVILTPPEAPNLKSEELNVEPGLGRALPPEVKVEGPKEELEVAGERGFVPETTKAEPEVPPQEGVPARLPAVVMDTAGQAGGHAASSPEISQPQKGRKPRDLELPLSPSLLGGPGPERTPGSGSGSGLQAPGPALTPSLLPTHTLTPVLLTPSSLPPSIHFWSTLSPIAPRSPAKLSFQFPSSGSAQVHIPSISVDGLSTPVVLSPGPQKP
The conditions noted are these: protein: recombinant; tags: N-terminal GST; dsDNA, one strand shown. In a few lines:
as §1

In another assay the target is T3, GABPA (Homo sapiens, UniProt Q06546 1-454).
T3 sequence: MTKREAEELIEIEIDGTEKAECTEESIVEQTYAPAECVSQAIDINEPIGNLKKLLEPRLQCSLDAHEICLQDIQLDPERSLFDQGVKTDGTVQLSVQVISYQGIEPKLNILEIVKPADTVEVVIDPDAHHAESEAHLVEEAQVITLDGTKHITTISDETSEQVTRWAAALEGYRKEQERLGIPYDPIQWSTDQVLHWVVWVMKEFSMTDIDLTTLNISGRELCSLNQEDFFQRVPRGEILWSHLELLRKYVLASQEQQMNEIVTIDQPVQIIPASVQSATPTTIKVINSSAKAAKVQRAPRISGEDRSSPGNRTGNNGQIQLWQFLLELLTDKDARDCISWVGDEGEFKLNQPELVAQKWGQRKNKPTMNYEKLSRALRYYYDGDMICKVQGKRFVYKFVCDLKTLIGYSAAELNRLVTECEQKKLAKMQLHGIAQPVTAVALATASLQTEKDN
The conditions noted are these: protein: recombinant; tags: N-terminal GST; dsDNA, one strand shown. The gist of the method:
as §1

For a further assay, the target named is T4, ERG (Homo sapiens, UniProt P11308 1-479).
T4 sequence: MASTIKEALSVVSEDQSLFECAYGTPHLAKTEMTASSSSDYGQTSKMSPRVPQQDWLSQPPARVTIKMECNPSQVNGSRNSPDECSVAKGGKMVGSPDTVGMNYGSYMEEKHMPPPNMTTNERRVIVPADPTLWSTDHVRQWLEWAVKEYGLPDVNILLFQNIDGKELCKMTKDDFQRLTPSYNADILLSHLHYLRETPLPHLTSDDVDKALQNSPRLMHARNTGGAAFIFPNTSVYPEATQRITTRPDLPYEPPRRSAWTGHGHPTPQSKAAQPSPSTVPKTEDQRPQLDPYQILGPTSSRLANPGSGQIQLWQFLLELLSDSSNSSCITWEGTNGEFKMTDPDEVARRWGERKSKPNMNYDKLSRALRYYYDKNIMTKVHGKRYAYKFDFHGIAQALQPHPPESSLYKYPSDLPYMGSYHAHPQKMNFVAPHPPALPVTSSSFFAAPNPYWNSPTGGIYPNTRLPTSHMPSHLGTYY
The note with it: protein: recombinant; tags: N-terminal GST; dsDNA, one strand shown. The gist of the method:
as §1

For a further assay, the target named is ELF1 (Homo sapiens, UniProt P32519 1-619). The conditions noted are these: protein: recombinant; tags: N-terminal GST; dsDNA, one strand shown. The gist of the method: as §1
In the next assay the target is T5, EHF (Homo sapiens, UniProt Q9NZC4 1-300).
T5 sequence: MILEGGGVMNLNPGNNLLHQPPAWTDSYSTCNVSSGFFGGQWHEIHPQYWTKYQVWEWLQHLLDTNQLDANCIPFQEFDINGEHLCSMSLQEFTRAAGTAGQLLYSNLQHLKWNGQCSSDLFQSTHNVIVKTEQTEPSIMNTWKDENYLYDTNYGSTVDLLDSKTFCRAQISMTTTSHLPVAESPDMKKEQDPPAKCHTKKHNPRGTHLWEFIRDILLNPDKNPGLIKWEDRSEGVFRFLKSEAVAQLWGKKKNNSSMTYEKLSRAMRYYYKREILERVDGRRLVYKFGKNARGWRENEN
The conditions noted are these: protein: recombinant; tags: N-terminal GST; dsDNA, one strand shown. The gist of the method: as §1

Another assay has as its target SPI1 (Homo sapiens, UniProt P17947 1-270). The note with it: protein: recombinant; tags: N-terminal GST; dsDNA, one strand shown. The gist of the method:
as §1

A further assay addresses SPIB (Homo sapiens, UniProt Q01892 1-262). The conditions noted are these: protein: recombinant; tags: N-terminal GST; dsDNA, one strand shown. In a few lines:
as §1

A further assay addresses T6, ELK3 (Homo sapiens, UniProt P41970 1-407).
T6 sequence: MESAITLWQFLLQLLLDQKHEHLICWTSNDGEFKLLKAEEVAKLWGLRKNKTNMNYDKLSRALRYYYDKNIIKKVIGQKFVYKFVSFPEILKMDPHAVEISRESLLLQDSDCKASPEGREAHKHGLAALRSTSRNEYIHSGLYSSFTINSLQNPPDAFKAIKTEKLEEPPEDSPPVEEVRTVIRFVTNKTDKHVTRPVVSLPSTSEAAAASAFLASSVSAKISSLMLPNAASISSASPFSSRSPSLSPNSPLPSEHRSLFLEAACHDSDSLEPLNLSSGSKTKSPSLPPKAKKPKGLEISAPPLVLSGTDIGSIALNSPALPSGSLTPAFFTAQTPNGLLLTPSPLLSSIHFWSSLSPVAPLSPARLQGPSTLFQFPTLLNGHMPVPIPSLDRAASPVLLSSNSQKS
The conditions noted are these: protein: recombinant; tags: N-terminal GST; dsDNA, one strand shown. The gist of the method: as §1

Another assay addresses T7, FEV (Homo sapiens, UniProt Q99581 1-238).
T7 sequence: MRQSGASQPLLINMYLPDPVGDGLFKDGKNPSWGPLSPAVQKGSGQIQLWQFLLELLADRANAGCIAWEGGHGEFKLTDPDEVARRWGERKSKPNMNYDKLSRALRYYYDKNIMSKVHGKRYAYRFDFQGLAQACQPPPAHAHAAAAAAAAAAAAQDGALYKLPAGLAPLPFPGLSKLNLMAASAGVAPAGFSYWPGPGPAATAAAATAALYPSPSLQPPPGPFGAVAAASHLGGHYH
The note with it: protein: recombinant; tags: N-terminal GST; dsDNA, one strand shown. The gist of the method:
as §1

For the next assay, the target named is ETV5 (Homo sapiens, UniProt P41161 1-510). The note with it: protein: recombinant; tags: N-terminal GST; dsDNA, one strand shown. The gist of the method:
as §1

Another assay has as its target HSF1 (Homo sapiens, UniProt Q00613 1-529). The conditions noted are these: protein: recombinant; tags: N-terminal GST; chain copies: 3; dsDNA, one strand shown. In a few lines: as §1
A further assay has as its target T8, SPIC (Homo sapiens, UniProt Q8N5J4 1-248).
T8 sequence: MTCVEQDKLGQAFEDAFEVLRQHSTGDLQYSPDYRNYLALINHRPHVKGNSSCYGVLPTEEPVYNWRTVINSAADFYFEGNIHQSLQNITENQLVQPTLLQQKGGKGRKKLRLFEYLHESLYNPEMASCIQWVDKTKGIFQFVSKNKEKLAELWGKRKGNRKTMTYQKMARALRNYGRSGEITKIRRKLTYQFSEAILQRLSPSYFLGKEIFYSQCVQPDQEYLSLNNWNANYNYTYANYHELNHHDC
The conditions noted are these: protein: recombinant; tags: N-terminal GST; dsDNA, one strand shown. In a few lines:
as §1

For another assay, the target named is ELF4 (Homo sapiens, UniProt Q99607 1-663). The conditions noted are these: protein: recombinant; tags: N-terminal GST; dsDNA, one strand shown. In a few lines:
as §1

The next assay concerns the target T9, ELK4 (Homo sapiens, UniProt P28324-2 1-405).
T9 sequence: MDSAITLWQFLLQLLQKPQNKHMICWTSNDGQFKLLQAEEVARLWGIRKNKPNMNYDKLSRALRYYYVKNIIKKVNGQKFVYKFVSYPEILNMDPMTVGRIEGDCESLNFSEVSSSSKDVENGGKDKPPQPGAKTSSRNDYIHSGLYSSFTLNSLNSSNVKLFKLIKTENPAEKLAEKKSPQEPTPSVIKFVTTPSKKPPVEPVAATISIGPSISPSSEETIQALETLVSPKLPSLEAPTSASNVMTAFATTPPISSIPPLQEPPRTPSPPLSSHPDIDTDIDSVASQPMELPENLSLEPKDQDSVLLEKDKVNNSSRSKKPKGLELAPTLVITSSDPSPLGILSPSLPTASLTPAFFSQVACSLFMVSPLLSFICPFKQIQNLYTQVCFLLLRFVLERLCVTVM
The note with it: protein: recombinant; tags: N-terminal GST; dsDNA, one strand shown. In a few lines:
as §1

The target in another assay is T10, ETV2 (Homo sapiens, UniProt O00321 1-342).
T10 sequence: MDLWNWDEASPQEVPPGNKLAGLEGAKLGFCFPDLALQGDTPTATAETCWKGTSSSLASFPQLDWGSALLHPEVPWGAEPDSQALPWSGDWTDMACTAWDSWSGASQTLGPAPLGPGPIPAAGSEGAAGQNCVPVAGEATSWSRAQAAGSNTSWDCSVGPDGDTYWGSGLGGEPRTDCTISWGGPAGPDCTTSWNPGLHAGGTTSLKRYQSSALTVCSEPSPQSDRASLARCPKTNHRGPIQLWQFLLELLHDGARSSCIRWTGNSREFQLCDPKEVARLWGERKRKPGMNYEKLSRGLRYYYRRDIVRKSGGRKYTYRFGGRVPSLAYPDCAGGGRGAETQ
The conditions noted are these: protein: recombinant; tags: N-terminal GST; dsDNA, one strand shown. The gist of the method: as §1

The next assay addresses T11, ELF3 (Homo sapiens, UniProt P78545 1-371).
T11 sequence: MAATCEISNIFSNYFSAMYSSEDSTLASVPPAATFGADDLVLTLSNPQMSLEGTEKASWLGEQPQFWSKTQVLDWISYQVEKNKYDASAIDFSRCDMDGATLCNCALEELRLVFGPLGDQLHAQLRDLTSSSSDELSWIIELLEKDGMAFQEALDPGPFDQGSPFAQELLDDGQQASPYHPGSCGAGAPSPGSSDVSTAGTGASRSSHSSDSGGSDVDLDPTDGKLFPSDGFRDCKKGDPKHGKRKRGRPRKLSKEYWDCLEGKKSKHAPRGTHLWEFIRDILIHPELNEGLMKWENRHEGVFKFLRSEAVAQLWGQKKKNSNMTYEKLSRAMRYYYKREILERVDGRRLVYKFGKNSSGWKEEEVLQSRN
The note with it: protein: recombinant; tags: N-terminal GST; dsDNA, one strand shown. The gist of the method: as §1

A further assay addresses CRX (Homo sapiens, UniProt O43186 1-299). The conditions noted are these: protein: recombinant; tags: N-terminal GST; dsDNA, one strand shown. In a few lines: as §1
The target of a further assay is ETV1 (Homo sapiens, UniProt P50549 1-477). The note with it: protein: recombinant; tags: N-terminal GST; dsDNA, one strand shown. In a few lines: as §1
Sequence of ETV1 (P50549 whole entry): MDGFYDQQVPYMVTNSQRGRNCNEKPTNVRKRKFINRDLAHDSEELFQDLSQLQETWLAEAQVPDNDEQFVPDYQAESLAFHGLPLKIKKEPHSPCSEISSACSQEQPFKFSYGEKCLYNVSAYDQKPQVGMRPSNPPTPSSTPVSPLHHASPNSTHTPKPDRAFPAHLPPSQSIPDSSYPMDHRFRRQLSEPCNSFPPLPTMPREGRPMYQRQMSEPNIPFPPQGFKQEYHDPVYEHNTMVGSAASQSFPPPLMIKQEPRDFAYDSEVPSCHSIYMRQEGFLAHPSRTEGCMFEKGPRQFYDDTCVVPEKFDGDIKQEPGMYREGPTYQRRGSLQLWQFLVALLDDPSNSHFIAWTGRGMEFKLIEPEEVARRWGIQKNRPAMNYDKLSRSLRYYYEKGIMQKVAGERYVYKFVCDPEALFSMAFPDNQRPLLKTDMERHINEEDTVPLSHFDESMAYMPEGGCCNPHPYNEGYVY

Sequence of SPIB (Q01892 whole entry): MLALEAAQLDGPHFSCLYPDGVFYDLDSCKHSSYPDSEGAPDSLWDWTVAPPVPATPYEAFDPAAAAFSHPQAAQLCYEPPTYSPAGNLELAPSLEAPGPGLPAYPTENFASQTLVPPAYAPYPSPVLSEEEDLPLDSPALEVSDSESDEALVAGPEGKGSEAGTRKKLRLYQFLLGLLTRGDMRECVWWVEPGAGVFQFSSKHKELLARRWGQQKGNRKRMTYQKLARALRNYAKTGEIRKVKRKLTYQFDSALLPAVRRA
Sequence of ETV5 (P41161 whole entry): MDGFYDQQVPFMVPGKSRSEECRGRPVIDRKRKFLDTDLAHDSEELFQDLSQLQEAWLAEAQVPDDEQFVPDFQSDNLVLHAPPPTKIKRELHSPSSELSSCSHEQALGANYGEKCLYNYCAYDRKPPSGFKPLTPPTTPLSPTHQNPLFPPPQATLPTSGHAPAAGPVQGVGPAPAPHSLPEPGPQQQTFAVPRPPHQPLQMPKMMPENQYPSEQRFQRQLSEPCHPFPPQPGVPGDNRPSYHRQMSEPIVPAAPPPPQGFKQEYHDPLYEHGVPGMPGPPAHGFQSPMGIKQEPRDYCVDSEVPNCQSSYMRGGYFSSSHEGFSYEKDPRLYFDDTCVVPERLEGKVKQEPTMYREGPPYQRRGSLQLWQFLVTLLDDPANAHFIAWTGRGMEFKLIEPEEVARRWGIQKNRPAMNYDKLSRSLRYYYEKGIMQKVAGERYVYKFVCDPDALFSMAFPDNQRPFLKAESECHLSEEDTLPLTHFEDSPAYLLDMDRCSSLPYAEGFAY
Sequence of ELF1 (P32519 whole entry): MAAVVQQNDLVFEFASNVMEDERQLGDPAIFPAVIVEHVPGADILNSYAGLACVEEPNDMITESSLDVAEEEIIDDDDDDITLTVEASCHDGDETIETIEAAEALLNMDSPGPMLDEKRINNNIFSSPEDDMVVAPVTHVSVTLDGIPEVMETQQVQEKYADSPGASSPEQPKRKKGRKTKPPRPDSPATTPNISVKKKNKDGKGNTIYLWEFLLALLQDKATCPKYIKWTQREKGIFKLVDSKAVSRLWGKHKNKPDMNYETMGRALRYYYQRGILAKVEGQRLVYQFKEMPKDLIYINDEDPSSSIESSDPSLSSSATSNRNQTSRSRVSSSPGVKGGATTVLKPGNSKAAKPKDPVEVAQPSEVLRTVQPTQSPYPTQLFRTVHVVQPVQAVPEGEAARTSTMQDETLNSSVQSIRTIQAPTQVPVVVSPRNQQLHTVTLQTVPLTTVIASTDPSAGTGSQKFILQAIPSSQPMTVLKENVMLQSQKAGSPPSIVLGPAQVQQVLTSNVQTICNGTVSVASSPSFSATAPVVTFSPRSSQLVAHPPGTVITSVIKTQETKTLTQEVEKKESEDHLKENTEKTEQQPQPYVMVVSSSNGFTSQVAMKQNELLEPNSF
Sequence of HSF1 (Q00613 whole entry): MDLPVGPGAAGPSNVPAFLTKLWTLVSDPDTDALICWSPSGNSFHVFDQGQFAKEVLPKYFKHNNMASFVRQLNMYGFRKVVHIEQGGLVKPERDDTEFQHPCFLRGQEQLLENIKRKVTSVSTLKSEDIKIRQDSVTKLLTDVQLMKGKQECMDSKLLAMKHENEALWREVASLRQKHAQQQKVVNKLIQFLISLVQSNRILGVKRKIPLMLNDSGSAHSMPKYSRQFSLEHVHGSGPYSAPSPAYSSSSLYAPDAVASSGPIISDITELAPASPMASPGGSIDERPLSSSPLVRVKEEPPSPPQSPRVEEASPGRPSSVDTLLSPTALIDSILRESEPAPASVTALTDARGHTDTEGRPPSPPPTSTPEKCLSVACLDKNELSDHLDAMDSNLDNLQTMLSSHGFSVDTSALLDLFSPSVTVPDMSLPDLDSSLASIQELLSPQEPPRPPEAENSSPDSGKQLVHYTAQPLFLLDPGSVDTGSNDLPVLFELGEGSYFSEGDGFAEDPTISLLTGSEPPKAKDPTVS
Sequence of CRX (O43186 whole entry): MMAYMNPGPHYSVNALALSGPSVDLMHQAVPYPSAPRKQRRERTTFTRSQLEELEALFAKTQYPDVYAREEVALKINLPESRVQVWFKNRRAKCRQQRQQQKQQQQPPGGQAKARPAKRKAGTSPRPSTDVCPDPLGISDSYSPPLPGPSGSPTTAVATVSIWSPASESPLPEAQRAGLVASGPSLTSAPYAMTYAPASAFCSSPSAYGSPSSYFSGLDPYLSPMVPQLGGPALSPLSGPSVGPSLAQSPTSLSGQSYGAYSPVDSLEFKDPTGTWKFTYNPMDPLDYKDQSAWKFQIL
Sequence of ELF4 (Q99607 whole entry): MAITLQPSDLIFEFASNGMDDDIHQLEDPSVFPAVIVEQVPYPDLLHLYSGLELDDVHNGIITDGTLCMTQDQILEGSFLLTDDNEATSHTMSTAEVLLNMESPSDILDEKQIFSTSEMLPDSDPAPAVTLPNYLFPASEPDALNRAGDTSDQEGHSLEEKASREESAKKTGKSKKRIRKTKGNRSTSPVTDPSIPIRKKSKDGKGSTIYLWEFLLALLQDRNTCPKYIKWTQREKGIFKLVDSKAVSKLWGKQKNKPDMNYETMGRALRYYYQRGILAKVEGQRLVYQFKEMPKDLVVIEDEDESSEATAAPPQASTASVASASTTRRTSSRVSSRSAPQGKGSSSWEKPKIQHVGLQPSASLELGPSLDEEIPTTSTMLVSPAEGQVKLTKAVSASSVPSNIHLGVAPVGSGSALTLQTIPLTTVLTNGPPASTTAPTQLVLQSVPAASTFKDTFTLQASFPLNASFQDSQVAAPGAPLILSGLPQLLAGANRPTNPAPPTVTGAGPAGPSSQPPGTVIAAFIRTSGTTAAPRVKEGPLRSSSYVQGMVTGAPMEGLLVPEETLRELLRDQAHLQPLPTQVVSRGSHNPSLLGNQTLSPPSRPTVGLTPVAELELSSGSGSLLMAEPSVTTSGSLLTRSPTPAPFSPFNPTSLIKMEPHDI

For the sequence ATTTGT, the binding signal was 1.36 fold enrichment (6-mer frequency, TF over GST control) in the assay with FLI1; 1.36 fold enrichment (6-mer frequency, TF over GST control) with ELK1; 1.34 fold enrichment (6-mer frequency, TF over GST control) with GABPA; 1.28 fold enrichment (6-mer frequency, TF over GST control) with ERG; 1.31 fold enrichment (6-mer frequency, TF over GST control) with ELF1; 1.3 fold enrichment (6-mer frequency, TF over GST control) with EHF. Besides, the binding signal with SPI1 was 1.26 fold enrichment (6-mer frequency, TF over GST control); with SPIB, 1.27 fold enrichment (6-mer frequency, TF over GST control); with ELK3, 1.24 fold enrichment (6-mer frequency, TF over GST control); with FEV it was 1.34 fold enrichment (6-mer frequency, TF over GST control); with ETV5, 1.41 fold enrichment (6-mer frequency, TF over GST control); in the assay with HSF1, 1.33 fold enrichment (6-mer frequency, TF over GST control). Besides, the binding signal with SPIC was 1.35 fold enrichment (6-mer frequency, TF over GST control); with ELF4, 1.32 fold enrichment (6-mer frequency, TF over GST control); in the assay with ELK4, 1.45 fold enrichment (6-mer frequency, TF over GST control); with ETV2, 1.44 fold enrichment (6-mer frequency, TF over GST control); in the assay with ELF3, 1.41 fold enrichment (6-mer frequency, TF over GST control); in the assay with CRX it was 1.58 fold enrichment (6-mer frequency, TF over GST control). The binding signal with ETV1 was 1.23 fold enrichment (6-mer frequency, TF over GST control).
